Experimental data reported in PubChem BioAssay AID1159580 (chemical genetic matrix, 2015).
The whole screen tested about 5,500 compounds, of which about 2,000 (36%) were called active. Another 18% or so got no clear call; they are omitted. This is one part of the list. Values without a mark were called inactive. No stated cut-off is given here; in the data, active means normalized growth mostly below about 0.91 (no sharp cut-off); inconclusive means no clear call, values can overlap the other calls; inactive means mostly above about 0.92.

Assay: chemical genetic growth profiling, strain panel (AID 1159580);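 further: tested at 20 µM; growth read once vehicle control cultures reached saturation at 30 °C; 1 = growth at the plate median or of vehicle wells; lower values mean less growth of the strain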
Conditions: growth OD

With `CC(=O)Oc1cccc2c1C(=O)c1c(OC(C)=O)cc(C(=O)O)cc1C2=O` as the compound, how does the normalized growth (S. cerevisiae deletion strains, locus YJR075W, strain HOC1, active compounds read low) read?
Its normalized growth is 0.994.

What about the normalized growth (S. cerevisiae deletion strains, locus YKL009W, strain mrt4, active compounds read low) of the same compound?
The normalized growth was 0.986.

And the normalized growth (S. cerevisiae deletion strains, locus YKL068W, active compounds read low)?
Its normalized growth is 0.993.

And the normalized growth (S. cerevisiae deletion strains, locus YKL085W, strain MDH1 (second series), active compounds read low)?
The normalized growth was 1.

What about the normalized growth (S. cerevisiae deletion strains, locus YKL085W, strain MDH1, active compounds read low) of the same compound?
The normalized growth was 1.

What about the normalized growth (S. cerevisiae deletion strains, locus YKL160W, strain elf1, active compounds read low) of the same compound?
Its normalized growth is 0.901 (active).

And the normalized growth (S. cerevisiae deletion strains, locus YKL190W, strain CNB1, active compounds read low)?
Its normalized growth is 0.986.

And the normalized growth (S. cerevisiae deletion strains, locus YKR001C, strain vps1, active compounds read low)?
Its normalized growth is 0.174 (active).

And the normalized growth (S. cerevisiae deletion strains, locus YKR026C, strain gcn3, active compounds read low)?
Its normalized growth is 0.908 (active).

What about the normalized growth (S. cerevisiae deletion strains, locus YKR091W, strain srl3, active compounds read low) of the same compound?
Its normalized growth is 0.944.

And the normalized growth (S. cerevisiae deletion strains, locus YLL001W, strain dnm1, active compounds read low)?
Its normalized growth is 0.901 (active).

And the normalized growth (S. cerevisiae deletion strains, locus YLL026W, active compounds read low)?
Its normalized growth is 0.917 (active).

What about the normalized growth (S. cerevisiae deletion strains, locus YLL041C, strain sdh2, active compounds read low) of the same compound?
The normalized growth was 0.954.

And the normalized growth (S. cerevisiae deletion strains, locus YLR027C, strain aat2, active compounds read low)?
Its normalized growth is 0.92 (active).

What about the normalized growth (S. cerevisiae deletion strains, locus YLR039C, strain RIC1, active compounds read low) of the same compound?
Its normalized growth is 1.02.

What about the normalized growth (S. cerevisiae deletion strains, locus YLR058C, strain SHM2, active compounds read low) of the same compound?
The normalized growth was 1.

What about the normalized growth (S. cerevisiae deletion strains, locus YLR102C, strain apc9, active compounds read low) of the same compound?
Its normalized growth is 0.589 (active).

And the normalized growth (S. cerevisiae deletion strains, locus YLR113W, strain HOG1, active compounds read low)?
Its normalized growth is 1.

And the normalized growth (S. cerevisiae deletion strains, locus YLR221C, strain rsa3, active compounds read low)?
The normalized growth was 0.898 (active).

What about the normalized growth (S. cerevisiae deletion strains, locus YLR258W, strain gsy2, active compounds read low) of the same compound?
Its normalized growth is 0.909 (active).

What about the normalized growth (S. cerevisiae deletion strains, locus YLR262C, strain YPT6 (second series), active compounds read low) of the same compound?
Its normalized growth is 0.891.

And the normalized growth (S. cerevisiae deletion strains, locus YLR262C, strain YPT6, active compounds read low)?
The normalized growth was 1.05.

And the normalized growth (S. cerevisiae deletion strains, locus YLR268W, strain sec22, active compounds read low)?
The normalized growth was 0.39 (active).

What about the normalized growth (S. cerevisiae deletion strains, locus YLR320W, strain mms22, active compounds read low) of the same compound?
The normalized growth was 0.908.

And the normalized growth (S. cerevisiae deletion strains, locus YLR330W, strain CHS5, active compounds read low)?
Its normalized growth is 1.01.

And the normalized growth (S. cerevisiae deletion strains, locus YLR342W, strain FKS1 (second series), active compounds read low)?
The normalized growth was 1.05.

What about the normalized growth (S. cerevisiae deletion strains, locus YLR342W, strain FKS1, active compounds read low) of the same compound?
The normalized growth was 0.891 (active).

And the normalized growth (S. cerevisiae deletion strains, locus YLR357W, strain rsc2, active compounds read low)?
Its normalized growth is 0.859.

And the normalized growth (S. cerevisiae deletion strains, locus YLR370C, strain arc18, active compounds read low)?
The normalized growth was 0.917.

And the normalized growth (S. cerevisiae deletion strains, locus YLR371W, strain rom2, active compounds read low)?
Its normalized growth is 0.433 (active).

What about the normalized growth (S. cerevisiae deletion strains, locus YLR384C, strain iki3, active compounds read low) of the same compound?
The normalized growth was 0.954.

What about the normalized growth (S. cerevisiae deletion strains, locus YLR418C, strain cdc73, active compounds read low) of the same compound?
Its normalized growth is 0.28 (active).

What about the normalized growth (S. cerevisiae deletion strains, locus YML016C, strain PPZ1, active compounds read low) of the same compound?
The normalized growth was 1.01.

And the normalized growth (S. cerevisiae deletion strains, locus YML032C, strain rad52, active compounds read low)?
Its normalized growth is 0.392 (active).

What about the normalized growth (S. cerevisiae deletion strains, locus YML120C, strain ndi1, active compounds read low) of the same compound?
Its normalized growth is 0.943.

What about the normalized growth (S. cerevisiae deletion strains, locus YML124C, strain tub3, active compounds read low) of the same compound?
The normalized growth was 0.537 (active).

What about the normalized growth (S. cerevisiae deletion strains, locus YMR058W, strain fet3, active compounds read low) of the same compound?
Its normalized growth is 0.806 (active).

What about the normalized growth (S. cerevisiae deletion strains, locus YMR078C, strain ctf18, active compounds read low) of the same compound?
Its normalized growth is 0.826 (active).

And the normalized growth (S. cerevisiae deletion strains, locus YMR125W, strain sto1, active compounds read low)?
The normalized growth was 0.94.

What about the normalized growth (S. cerevisiae deletion strains, locus YMR129W, active compounds read low) of the same compound?
Its normalized growth is 0.947.

What about the normalized growth (S. cerevisiae deletion strains, locus YMR205C, strain PFK2, active compounds read low) of the same compound?
The normalized growth was 0.948.

What about the normalized growth (S. cerevisiae deletion strains, locus YMR223W, strain ubp8, active compounds read low) of the same compound?
The normalized growth was 0.301 (active).

And the normalized growth (S. cerevisiae deletion strains, locus YMR231W, strain pep5, active compounds read low)?
The normalized growth was 0.942.

And the normalized growth (S. cerevisiae deletion strains, locus YMR263W, strain SAP30, active compounds read low)?
The normalized growth was 1.

And the normalized growth (S. cerevisiae deletion strains, locus YMR307W, strain GAS1, active compounds read low)?
Its normalized growth is 1.18.

And the normalized growth (S. cerevisiae deletion strains, locus YNL067W, strain RPL9B, active compounds read low)?
Its normalized growth is 1.01.

And the normalized growth (S. cerevisiae deletion strains, locus YNL071W, strain lat1, active compounds read low)?
The normalized growth was 0.901 (active).

And the normalized growth (S. cerevisiae deletion strains, locus YNL128W, strain TEP1, active compounds read low)?
The normalized growth was 0.993.

And the normalized growth (S. cerevisiae deletion strains, locus YNL153C, strain GIM3, active compounds read low)?
Its normalized growth is 1.01.

And the normalized growth (S. cerevisiae deletion strains, locus YNL183C, strain NPR1, active compounds read low)?
Its normalized growth is 0.896.

What about the normalized growth (S. cerevisiae deletion strains, locus YNL209W, strain ssb2, active compounds read low) of the same compound?
Its normalized growth is 0.93.

And the normalized growth (S. cerevisiae deletion strains, locus YNL233W, strain BNI4, active compounds read low)?
The normalized growth was 1.02.

What about the normalized growth (S. cerevisiae deletion strains, locus YNL248C, strain rpa49, active compounds read low) of the same compound?
Its normalized growth is 0.948.

And the normalized growth (S. cerevisiae deletion strains, locus YNL250W, strain rad50, active compounds read low)?
Its normalized growth is 0.992.

And the normalized growth (S. cerevisiae deletion strains, locus YNL271C, strain bni1, active compounds read low)?
The normalized growth was 0.997.

And the normalized growth (S. cerevisiae deletion strains, locus YNL298W, strain CLA4, active compounds read low)?
Its normalized growth is 0.995.

And the normalized growth (S. cerevisiae deletion strains, locus YNL307C, strain MCK1, active compounds read low)?
The normalized growth was 0.221 (active).

And the normalized growth (S. cerevisiae deletion strains, locus YNL322C, strain KRE1 (second series), active compounds read low)?
The normalized growth was 0.887 (active).

What about the normalized growth (S. cerevisiae deletion strains, locus YNL322C, strain KRE1, active compounds read low) of the same compound?
Its normalized growth is 1.

What about the normalized growth (S. cerevisiae deletion strains, locus YNR049C, strain mso1, active compounds read low) of the same compound?
The normalized growth was 0.956.

And the normalized growth (S. cerevisiae deletion strains, locus YNR052C, strain pop2, active compounds read low)?
Its normalized growth is 0.135 (active).

And the normalized growth (S. cerevisiae deletion strains, locus YOL006C, strain TOP1, active compounds read low)?
The normalized growth was 1.02.

What about the normalized growth (S. cerevisiae deletion strains, locus YOL012C, strain htz1) of the same compound?
The normalized growth was 2.42 [resistant] (active).

What about the normalized growth (S. cerevisiae deletion strains, locus YOL147C, strain pex11, active compounds read low) of the same compound?
The normalized growth was 0.433 (active).

And the normalized growth (S. cerevisiae deletion strains, locus YOR001W, strain rrp6, active compounds read low)?
Its normalized growth is 0.952.

What about the normalized growth (S. cerevisiae deletion strains, locus YOR061W, strain CKA2, active compounds read low) of the same compound?
Its normalized growth is 0.996.

What about the normalized growth (S. cerevisiae deletion strains, locus YOR069W, strain VPS5, active compounds read low) of the same compound?
The normalized growth was 1.

And the normalized growth (S. cerevisiae deletion strains, locus YOR070C, strain gyp1, active compounds read low)?
Its normalized growth is 0.932.

What about the normalized growth (S. cerevisiae deletion strains, locus YOR080W, strain dia2, active compounds read low) of the same compound?
Its normalized growth is 0.938.

And the normalized growth (S. cerevisiae deletion strains, locus YOR083W, strain WHI5, active compounds read low)?
Its normalized growth is 0.918.

And the normalized growth (S. cerevisiae deletion strains, locus YOR106W, strain vam3, active compounds read low)?
Its normalized growth is 0.905.

What about the normalized growth (S. cerevisiae deletion strains, locus YOR136W, strain idh2, active compounds read low) of the same compound?
The normalized growth was 0.498 (active).

What about the normalized growth (S. cerevisiae deletion strains, locus YOR144C, strain elg1, active compounds read low) of the same compound?
The normalized growth was 0.609 (active).

What about the normalized growth (S. cerevisiae deletion strains, locus YOR184W, strain ser1, active compounds read low) of the same compound?
The normalized growth was 1.02.

And the normalized growth (S. cerevisiae deletion strains, locus YOR231W, strain MKK1, active compounds read low)?
Its normalized growth is 0.95.

And the normalized growth (S. cerevisiae deletion strains, locus YOR265W, strain rbl2, active compounds read low)?
The normalized growth was 0.918 (active).

What about the normalized growth (S. cerevisiae deletion strains, locus YOR270C, strain vph1, active compounds read low) of the same compound?
Its normalized growth is 0.925.

What about the normalized growth (S. cerevisiae deletion strains, locus YOR290C, strain snf2, active compounds read low) of the same compound?
The normalized growth was 0.927.

What about the normalized growth (S. cerevisiae deletion strains, locus YOR316C, strain cot1, active compounds read low) of the same compound?
The normalized growth was 0.433 (active).

And the normalized growth (S. cerevisiae deletion strains, locus YPL051W, strain arl3, active compounds read low)?
Its normalized growth is 0.867 (active).

What about the normalized growth (S. cerevisiae deletion strains, locus YPL055C, strain LGE1, active compounds read low) of the same compound?
The normalized growth was 1.01.

And the normalized growth (S. cerevisiae deletion strains, locus YPL078C, strain atp4, active compounds read low)?
Its normalized growth is 0.899.

What about the normalized growth (S. cerevisiae deletion strains, locus YPL106C, strain sse1, active compounds read low) of the same compound?
The normalized growth was 0.989.

What about the normalized growth (S. cerevisiae deletion strains, locus YPL240C, strain hsp82, active compounds read low) of the same compound?
Its normalized growth is 0.909 (active).

And the normalized growth (S. cerevisiae deletion strains, locus YPL241C, strain CIN2, active compounds read low)?
The normalized growth was 1.05.

And the normalized growth (S. cerevisiae deletion strains, locus YPL256C, strain CLN2, active compounds read low)?
The normalized growth was 0.955.

And the normalized growth (S. cerevisiae deletion strains, locus YPR119W, strain clb2, active compounds read low)?
Its normalized growth is 0.63 (active).

And the normalized growth (S. cerevisiae deletion strains, locus YPR141C, strain kar3, active compounds read low)?
The normalized growth was 0.997.

What about the normalized growth (S. cerevisiae deletion strains, locus YPR163C, strain tif3, active compounds read low) of the same compound?
Its normalized growth is 0.359 (active).

What about the normalized growth (S. cerevisiae deletion strains, locus YPR167C, strain met16, active compounds read low) of the same compound?
The normalized growth was 0.309 (active).

What about the normalized growth (S. cerevisiae deletion strains, strain wtn01, active compounds read low) of the same compound?
The normalized growth was 0.22 (active).

And the normalized growth (S. cerevisiae strains, strain wild type, active compounds read low)?
Its normalized growth is 0.998.
